Compound activity deposited in PubChem BioAssay by National Center for Advancing Translational Sciences (NCATS).
A selection: hits, their analogues and other compounds. The true share with any hit is near 6.5%.
HT1080 IDH1KD tx = toxicity to HT-1080 IDH1 knockdown cells (counter line) | HT-1080 IDH1 knockdown viability, ATP luminescence, 48 h | Potency, µM (titrated, usually from 46.1 µM), most hits filed as cytotoxic | 360,000 tested, 2% active
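After a 2 h attachment period, IDH1KD HT-1080 cells took pin-transferred compound for 48 h at 37 °C; ATP-based luminescence after 10 min room-temperature reagent incubation reported viability.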
IL1B secr inh = inhibitors of inflammasome signaling (IL-1 beta secretion); THP-1 LPS/ATP IL-1B secretion, AlphaLISA, 16 h; hits give low values; activity change, % at 57.5 µM; AID 743279; 360,000 tested, 4.7% active; in the data active = activity change below about -50%; inconclusive = mostly about -30% to -49%
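Secreted IL-1B measured by AlphaLISA bead assay after 16 h compound exposure of THP-1 cells; compounds (final up to 57.5 uM) added 1 h before LPS (250 ng/mL) and ATP (1.25 mM) stimulation; lower signal means less secretion.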
HT1080NT lethal = kills 2HG-producing HT-1080-NT fibrosarcoma cells | 360,000 tested, 1.6% active | AID 686970 | Potency, µM (doses to about 46.1 µM), hits mostly cytotoxic | HT-1080-NT fibrosarcoma viability, CellTiter-Glo ATP luminescence, 48 h;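 also: NT is the 2HG producing partner of a matched IDH1 knockdown line; nearly all actives have a fitted effect of over 55% in size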
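Viability of the 2HG-overproducing fibrosarcoma line after 48 hours of compound exposure at 37 degrees C was determined by luminescence with CellTiter-Glo, and concentration-effect curves were then fitted and categorized.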
HepG2 viability = HepG2 cytotoxicity, counter-screen for TGF-b inhibitors; AID 588856; 410,000 tested, 0.76% active; HepG2 CAGA-GFP viability, ATP luminescence, 18 h; Potency, µM (series often up to 46.1 µM), usual class: cytotoxic
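HepG2 CAGA-GFP cells (1000/well, DMEM with 1% FBS) received compound, then TGF-beta at 500 pg/mL final, and were incubated 18 hours at 37 degrees C. Viability was read by CellTiter-Glo luminescence. Media-only wells were set as complete cell-killing and DMSO as no toxicity.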
TGFb SMAD3 inh = TGF-b pathway inhibition; Potency, µM (doses to about 46.1 µM), hits mostly inhibitors; HepG2 CAGA-GFP TGF-b/SMAD3 reporter, GFP fluorescence, 18 h; TGF-beta stimulated, 500 pg/mL final; 410,000 tested, 1.2% active; also: nearly all actives have a fitted effect of over 65% in size
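TGF-beta reporter screen: HEPG2 CAGA-GFP, 1% FBS, 500 pg/mL TGF-beta final, 18 h; per-cell GFP summed per well; curves fitted and categorized by class.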
Giardia killer = Giardia lamblia killing; Giardia lamblia trophozoite viability; activity change, % at 7.66 µM, hits read low; 340,000 tested, 0.15% active; AID 540267; in the data active = activity change below about -80%; inconclusive = between about -30% and that limit;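 also: parasites exposed to compound for two days anaerobically before the ATP read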
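Killing of trophozoites was scored by loss of ATP luminescence after a 48 hrs anaerobic exposure to compounds at 37 deg C, using 100 cells per well.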
Large screens that a line does not name were inactive; ! = repeats disagree. Unless noted, calls follow the shape of the dose curve; as a rule, active = well fitted curve in the direction sought with a large enough effect; inconclusive = small, poorly fitted or top-dose-only effect, or another doubt; inactive = no such curve, though single readings can be large; an effect the other way counts as inactive or inconclusive.

CCc1ccc(C(O)c2ncc(-c3cccc(C(F)(F)F)c3)[nH]2)cc1 (stereo not given)	HT1080 IDH1KD tx inconclusive, HT1080NT lethal 23µM, TGFb SMAD3 inh inconclusive (no result: Giardia killer)
Cc1ccc(NC(=O)NNC(=O)Cn2nc(-c3ccccc3)c(-c3ccccc3)c(C#N)c2=O)cc1	HT1080 IDH1KD tx 5.2µM, HT1080NT lethal 4.6µM, TGFb SMAD3 inh inconclusive
CCc1nc2ccc(C(=O)Nc3cc(-c4ccccc4)ccc3OC)cn2c1N(C)CCC(C)C	HT1080 IDH1KD tx inconclusive, IL1B secr inh inconclusive, HT1080NT lethal inconclusive, TGFb SMAD3 inh inconclusive (no result: Giardia killer)
CCCCn1c(N)c(N(CC(C)C)C(=O)CN(C)S(=O)(=O)c2ccc(C)cc2)c(=O)[nH]c1=O	none
Cc1ccc2nsnc2c1NC(=O)CCl	HT1080 IDH1KD tx inconclusive, HT1080NT lethal inconclusive
COc1ccc(C(=O)Oc2c(CN3CCOCC3)cc(Cl)c3cccnc23)cc1	HT1080 IDH1KD tx inconclusive, HT1080NT lethal 21µM, HepG2 viability 7.9µM, TGFb SMAD3 inh 10µM
CCc1nc(N)nc(N)c1-c1ccc(Cl)cc1	HT1080 IDH1KD tx 1.2µM, HT1080NT lethal 0.82µM, TGFb SMAD3 inh inconclusive
COc1ccc(C2=NN(C(=O)/C=C/c3ccccc3)C(c3ccccc3)C2)c(OC(C)=O)c1 (stereo not given)	HT1080 IDH1KD tx inconclusive
Cc1sc(=NC(=O)c2ccco2)n(C)c1-c1ccc(F)cc1	IL1B secr inh inconclusive
Cc1cc2c(c(C)c1Cl)C(c1ccc3c(c1)OCO3)CC(O)(c1ccccc1)O2 (stereo not given)	HepG2 viability 18µM, TGFb SMAD3 inh 20µM (no result: HT1080 IDH1KD tx, IL1B secr inh, HT1080NT lethal)
O=C(O)c1ccccc1C(=O)N1CCN(c2cccc(Cl)c2)CC1	none
CCOC(=O)c1[nH]c2ccc(OC)cc2c1NC(=S)N1CCN(C(=O)OCC)CC1	none
COc1cc(C(=O)Oc2c(CN3CCOCC3)cc(Cl)c3cccnc23)cc(OC)c1OC	HT1080 IDH1KD tx inconclusive, HT1080NT lethal inconclusive, TGFb SMAD3 inh 4µM
O=C(Nc1ccccc1)OCC1CCCO1 (stereo not given)	none
COc1cccc(C(=O)Oc2c(CN3CCOCC3)cc(Cl)c3cccnc23)c1	HT1080 IDH1KD tx 12µM, HT1080NT lethal inconclusive, TGFb SMAD3 inh inconclusive
CCn1c(O)c(N=Nc2ccc3ccccc3n2)c2ccccc21	IL1B secr inh inconclusive, TGFb SMAD3 inh inconclusive
CCOc1cc(O)c(-c2[nH]ncc2-c2nc(C)cs2)cc1CC	TGFb SMAD3 inh inconclusive
CC(C)(CNC(=O)c1ccc(-c2ccccc2Cl)o1)N1CCOCC1	IL1B secr inh -56
Nc1nc(NCCCN2CCOCC2)nc(Nc2cccc(F)c2)c1[N+](=O)[O-]	HT1080 IDH1KD tx inconclusive, HT1080NT lethal inconclusive, TGFb SMAD3 inh inconclusive
CC(C)c1ccccc1-n1c(SCc2cc(=O)oc3ccc4ccccc4c23)nnc1-c1cccnc1	HT1080 IDH1KD tx inconclusive, IL1B secr inh -51
N#CCOc1ccccc1P(=O)(c1ccccc1)c1ccccc1	none
O=C(Cn1nc(-c2ccccc2)ccc1=O)NCc1ccc(F)cc1Cl	none (no result: HT1080 IDH1KD tx, IL1B secr inh, HT1080NT lethal, Giardia killer)
COc1ccc(/C=C\C(=O)c2c(O)ccc3c(C)cc(=O)oc23)cc1OC	HT1080 IDH1KD tx inconclusive, IL1B secr inh -70, HT1080NT lethal inconclusive, TGFb SMAD3 inh inconclusive
CC(NCC(O)COc1ccc(Br)cc1)c1ccccc1 (stereo not given)	HT1080 IDH1KD tx inconclusive, IL1B secr inh inconclusive, HT1080NT lethal inconclusive, TGFb SMAD3 inh inconclusive
CCCc1oc(C(=O)O)cc1CN1CCOCC1	none
COC(=O)c1ccc(C)c(NS(=O)(=O)c2ccc3c(c2)OCCO3)c1	HT1080 IDH1KD tx 0.71µM, HT1080NT lethal 0.5µM
COC(=O)C1=C(N)Oc2cc(N(C)C)ccc2C1c1ccccc1OC (stereo not given)	HT1080 IDH1KD tx 4.1µM, HT1080NT lethal inconclusive
Cc1nn(CC(=O)OCC(=O)NCCc2ccc(S(N)(=O)=O)cc2)c(C)c1[N+](=O)[O-]	HT1080 IDH1KD tx inconclusive
c1ccc2c(N3CCCC3)nc(-c3ccncc3)nc2c1	IL1B secr inh -80
CCCNC(=O)c1cc(-c2ccco2)on1	HT1080 IDH1KD tx inconclusive, IL1B secr inh -57
CCCCNC(=O)C1(C)CCN1C(=O)c1cc(-c2cccs2)oc1C (stereo not given)	HT1080 IDH1KD tx 23.1µM, IL1B secr inh -104.2, HT1080NT lethal inconclusive, TGFb SMAD3 inh inconclusive (no result: Giardia killer)
CCOC(=O)c1c(C)[nH]c(C)c1S(=O)(=O)NCCN1CCN(c2cc(Cl)ccc2C)CC1	HT1080 IDH1KD tx inconclusive, IL1B secr inh -51, HT1080NT lethal inconclusive, TGFb SMAD3 inh 11µM
COC(=O)Nc1ccc2c(c1)N(C(=O)CCN(C)C)c1ccccc1CC2	IL1B secr inh -57
CCOC(=O)C1(CCc2ccccc2)CCN(Cc2c(O)cccc2OC)CC1	HT1080 IDH1KD tx 33µM, IL1B secr inh -92, HT1080NT lethal inconclusive, TGFb SMAD3 inh inconclusive
CCN1CCc2nc3sc(C(=O)N4CCc5ccccc5C4)c(N)c3cc2C1	IL1B secr inh -73, HT1080NT lethal inconclusive
Cc1ccc2nc(C)cc(C(=O)OCC(=O)c3ccc(Cl)c([N+](=O)[O-])c3)c2c1	IL1B secr inh -68
COc1ccccc1C(=O)Nc1ccc(-c2nc3ccccc3s2)c(C)c1	TGFb SMAD3 inh inconclusive (no result: HT1080 IDH1KD tx, IL1B secr inh, HT1080NT lethal, Giardia killer)
CCOc1ccc(S(=O)(=O)N2CCC(C(=O)N3CCCCCC3)CC2)cc1Cl	TGFb SMAD3 inh inconclusive
COC(=O)CN(c1cc(Cl)ccc1OC)S(=O)(=O)c1ccc(C)cc1	HT1080 IDH1KD tx 16µM, HT1080NT lethal 18µM
CCC1(O)CC2CN(CCc3c([nH]c4ccccc34)C(C(=O)OC)(c3cc4c(cc3OC)N(C=O)C3C(O)(C(=O)OC)C(OC(C)=O)C5(CC)C=CCN6CCC43C65)C2)C1 (stereo not given)	HT1080 IDH1KD tx inconclusive, HT1080NT lethal 0.0058µM, TGFb SMAD3 inh inconclusive
Cc1ccc2[nH]c(=O)c(CN(Cc3ccco3)Cc3nnnn3Cc3ccccc3)cc2c1	none (no result: HT1080 IDH1KD tx, IL1B secr inh, HT1080NT lethal)
NNC(=O)c1ccc(O)cc1O	none
CCOc1cc(/C=C2\C(=O)N(Cc3ccc(C)cc3)C(C)=C2C(=O)OC)ccc1O	HT1080 IDH1KD tx inconclusive, HT1080NT lethal inconclusive, TGFb SMAD3 inh inconclusive
Cc1ccc(OCC(=O)N/N=C/c2cn(Cc3ccccc3)c3ccccc23)cc1	HT1080NT lethal inconclusive, TGFb SMAD3 inh inconclusive
Cc1cc(OCC(=O)NCC(c2cccs2)N2CCOCC2)ccc1C(C)C (stereo not given)	IL1B secr inh -57, TGFb SMAD3 inh inconclusive
Cc1ccc(CCNC(=O)c2ccc3c(c2)N(Cc2ccc(F)cc2)CCS3)cc1	none (no result: HT1080 IDH1KD tx, IL1B secr inh, HT1080NT lethal, Giardia killer)
COc1cc(OC)cc(-c2c(-c3cccs3)c3cc(-c4ccn[nH]4)ccc3n2C)c1	HT1080 IDH1KD tx inconclusive, HT1080NT lethal inconclusive, TGFb SMAD3 inh 15.8µM
CC(C)=CCC/C(C)=C/CNC(=O)C[C@H]1C[C@H](C(=O)N2CCOCC2)[C@@]2(C)c3[nH]c4cc(CCC(=O)N(C)C)ccc4c3CCN2C1=O	TGFb SMAD3 inh inconclusive
COc1ccccc1OCc1nnc(SCC(=O)N2CCCC2)o1	none
Cc1ccc(C(=O)OCC(=O)Nc2nc(-c3ccccc3)cs2)cc1NC(=O)c1ccco1	IL1B secr inh -80, TGFb SMAD3 inh inconclusive
COc1ccccc1NC(=S)NCc1ccc(F)cc1	none
CCN(CC)CCCn1c2c(c(SCC(=O)Nc3nc4ccccc4s3)nc1=O)CCC2	IL1B secr inh -51, TGFb SMAD3 inh inconclusive
Cc1ccc(C(=O)NNC(=O)c2ccccc2-n2cccc2)cc1	none
